A selection: hits, their analogues and other compounds. The true share with any hit is near 4.8%.
hcDAF-12 act = H. contortus DAF-12 activation, primary screen. HEK293 hcDAF-12 lit1-tk-luc reporter, luminescence; 0% DMSO, 100% Δ7-dafachronic acid. activation, % at 6.8 µM. 370,000 tested, 1.4% active. AID 652067;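 active = activation above the mean of all tested compounds plus 3 SD, cut at about 5.5% in these data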;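 note: 100% = response to 3 µM Δ7-dafachronic acid high control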
SMARCA2 activ = activators of SMARCA2 function. MG213 cells, MMTV-luciferase reporter, dexamethasone, overnight. activation, % at 9.1 µM. 370,000 tested, 1% active; in the data active = activation above about 7.8%;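 note: 0% = vehicle wells and 100% = reference activator wells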
ssDAF-12 act = activators of S. stercoralis DAF-12 nuclear receptor. HEK293 ssDAF-12/GRIP1 lit1-tk-luc reporter, luminescence; % of 3 µM dafachronic acid response. activation, % at 6.8 µM. 370,000 tested, 1% active. AID 652126;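 active = activation above the mean over all tested compounds plus 3 SD, cut at about 0.9% in these data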;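 note: 0% = DMSO-only wells and 100% = 3 µM delta7-dafachronic acid wells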
DAX1 inh-1 = inhibits human nuclear receptor DAX1; P51843; HEK293 Gal4-DAX1 luciferase reporter, luminescence; inhibition, % at 6.75 µM; 340,000 tested, 0.99% active; AID 504766;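 active = inhibition above the mean over all tested compounds plus 3 SD, cut at about 4.2% in these data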;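 note: 0% = DAX1-transfected cells with DMSO and 100% = empty-vector control cells with DMSO; inhibition shows as a rise in luminescence from relieved DAX1 repression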
DAX1 inh-2 = blocks DAX1 repression of SF-1 activated StAR promoter; HEK293T StAR-luciferase reporter, SF-1/DAX-1 repression relief; inhibition, % at 6.8 µM; 370,000 tested, 1.1% active;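 active = inhibition above the mean over all tested compounds plus 3 SD, cut at about 3.6% in these data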;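 note: 0% = DAX-1 cells with DMSO and 100% = cells lacking DAX-1 with DMSO; higher inhibition means more luminescence from relief of DAX-1 repression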
hgDAF-12 ag = activates the H. glycines DAF-12 receptor ligand-binding domain | HEK293 GAL4-hgDAF12 UAS-luciferase reporter, agonist luminescence; normalized to butyrate control | activation, % at 6.8 µM | 370,000 tested, 1.8% active;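 active = activation above a cutoff set at the mean of all screened compounds plus 3 SD, cut at about 10% in these data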;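 note: 0% = DMSO wells and 100% = sodium butyrate wells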
hgDAF12 ag = hgDAF-12 agonism, confirmation assay; shares compounds with hgDAF-12 ag; HEK293 GAL4-hgDAF12 luciferase reporter, agonist mode; percent of butyrate response; activation, % at 6.8 µM; 3,300 tested, 80% active; AID 743050;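 active = mean activation over triplicate wells above the hit cutoff derived from the earlier primary screen, cut at about 11% in these data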;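 note: 0% = DMSO low control and 100% = 2 mM sodium butyrate high control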
LXR ag 2 = activates human LXR-beta, counter-screen for DAF-12 agonists. shares compounds with hgDAF-12 ag. HEK293 Gal4-LXR luciferase reporter, 24 h. activation, % at 6.8 µM. 3,300 tested, under 10 active;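 active = mean activation of the triplicate above a set limit carried over from the primary screen, none filed active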
Target sequence (P55055 whole entry, looked up, the tested form may be a part): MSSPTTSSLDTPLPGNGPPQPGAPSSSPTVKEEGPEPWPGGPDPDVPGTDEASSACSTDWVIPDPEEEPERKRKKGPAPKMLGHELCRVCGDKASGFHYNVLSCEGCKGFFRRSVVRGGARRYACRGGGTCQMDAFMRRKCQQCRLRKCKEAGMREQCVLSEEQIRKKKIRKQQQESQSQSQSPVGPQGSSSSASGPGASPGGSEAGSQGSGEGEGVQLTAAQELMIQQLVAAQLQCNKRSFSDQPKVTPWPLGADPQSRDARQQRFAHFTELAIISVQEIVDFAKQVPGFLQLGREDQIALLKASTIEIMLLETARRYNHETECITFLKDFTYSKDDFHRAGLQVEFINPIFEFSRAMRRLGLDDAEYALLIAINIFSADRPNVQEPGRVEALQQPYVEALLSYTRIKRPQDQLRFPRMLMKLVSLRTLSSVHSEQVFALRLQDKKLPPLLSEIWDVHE
Numbers without * were called inactive; . = no result given.

SMILES | hcDAF-12 act | SMARCA2 activ | ssDAF-12 act | DAX1 inh-1 | DAX1 inh-2 | hgDAF-12 ag | hgDAF12 ag | LXR ag 2
CS(=O)(=O)N1N=C(c2ccc(Br)cc2)CC1c1cccs1 (stereo not given) | 3 | 2 | -1 | 2 | 0 | 14* | 10 | 1
Cc1cc(C)cc(N(C(=O)c2snc(C(N)=O)c2N)C(C(=O)NCC2CCCO2)c2ccc(C)o2)c1 (stereo not given) | -2 | -2 | -1 | -1 | 0 | -3 | . | .
O=C(Nc1ccccc1C(=O)N/N=C/c1ccncc1)c1ccccc1 | 3 | 4 | 0 | -2 | 0 | 14* | 12* | 0
COc1ccc(NC(=S)NC(=NS(=O)(=O)c2ccc(Cl)cc2)c2ccccc2)cc1 | 2 | -1 | 1 | 2 | 3 | 13* | 10 | 0
CCCCCSc1nnc(-c2cc(Br)ccc2N)c(=O)[nH]1 | 1 | -4 | 0 | 1 | -1 | 0 | . | .
CCOC(=O)N1CCN(C(=O)/C(=C/c2ccc(OC)cc2)NC(=O)c2ccccc2)CC1 | -2 | -3 | -1 | -1 | 0 | 1 | . | .
Cc1cc(C)cc(N(CC(=O)Nc2ccc(-c3nc4ccc(C)cc4s3)cc2)S(C)(=O)=O)c1 | 3 | 6 | -1 | -1 | 3 | 10 | . | .
O=c1oc2ccccc2c(N2CCCCC2)c1[N+](=O)[O-] | 2 | 0 | -1 | 0 | 0 | -1 | . | .
CC(=O)NCCNc1ccc([N+](=O)[O-])cc1C#N | -1 | -3 | -1 | 2 | 1 | -2 | . | .
COc1ccccc1NS(=O)(=O)c1cc(NC(=S)NCCN2CCOCC2)ccc1N1CCOCC1 | -1 | 6 | -1 | 1 | 1 | -4 | . | .
COC(=O)c1ccc(COn2nnc3ccccc32)cc1 | 4 | 4 | 0 | 0 | 3 | 17* | 14* | 1
O=C(Nc1ccccc1Br)C(=O)N1CCCC1 | 1 | -2 | 0 | 1 | 1 | 6 | . | .
O=C1CN(CC(=O)Nc2ccc(Cl)cc2)CCN1 | 2 | -3 | -1 | 1 | 0 | 1 | . | .
CCN(CC(=O)Nc1c(F)cccc1F)C(=O)c1ccc2c(=O)n3c(nc2c1)CCC3 | 0 | 1 | -1 | 1 | 0 | 16* | 2 | 0
CC(=O)Oc1ccc2occ(C(=O)c3ccccc3)c2c1 | 4 | 0 | 0 | . | 1 | 9 | . | .
COc1ccccc1/C=N\N=C(\N)c1ccccn1 | 6.0* | 5 | 1.1* | 0 | 3.9* | 13* | 14* | 1
Cn1c(COc2ccc(Cl)cc2)nnc1SCC(=O)NC1CC1 | 0 | 0 | -2 | 0 | 0 | 0 | . | .
CC1=CC2=NC(=O)/C(=C\c3ccc(OC(=O)c4ccco4)cc3)C(=N)N2O1 | 0 | -6 | -1 | 0 | 0 | 2 | . | .
CCOC(=O)N1CCN(C(=O)C2CCC(=O)N2C(C)C)CC1 (stereo not given) | -2 | -2 | -1 | 1 | -1 | -2 | . | .
c1ccc(OCc2cc(-c3ccccc3)no2)cc1 | 5 | 3 | -1 | 2 | 1 | 14* | 12* | 0
CCC(C)c1ccccc1OCCCNC1CCCC1 (stereo not given) | 3 | 0 | -1 | 0 | 0 | 2 | . | .
COc1ccc(C(=S)N2CCCC2)cc1Br | -1 | -2 | -1 | 0 | 0 | 0 | . | .
O=C(Nc1ccc2c(c1)CCC2)c1cnccn1 | 3 | 7 | 0 | 3 | 4.4* | 17* | 15* | 1
COc1ccccc1C(=O)NCC(=O)Nc1ccccc1 | 1 | -3 | 0 | 0 | 0 | 2 | . | .
Cc1occc1C(=O)Nc1ccc(OCc2ccccc2)cc1 | 4 | 7 | 0 | 0 | 4.4* | 14* | 19* | 0
SMILES | hcDAF-12 act | SMARCA2 activ | ssDAF-12 act | DAX1 inh-1 | DAX1 inh-2 | hgDAF-12 ag | hgDAF12 ag | LXR ag 2
COc1ccc(/C=N/Nc2ncc(Br)cn2)c(OC)c1 | 1 | 5 | 0 | 3 | 2 | 16* | 15* | 1
CN1C(=O)N(c2nnc(C(C)(C)C)s2)C(=O)C1c1ccccc1 (stereo not given) | -2 | -5 | -2 | -1 | 0 | -1 | . | .
c1ccc(COc2ccc(-c3csnn3)cc2)cc1 | . | . | . | 2 | . | . | . | .
O=C(OCc1ccccn1)c1ccc(COc2ccc3ccccc3c2)o1 | 4 | 2 | 0 | 2 | 3 | 14* | 11* | 0
O=C(Nc1cccn2ncnc12)c1ccc(Cl)cc1 | 0 | 0 | -2 | 0 | 1 | 2 | . | .
O=C(O)C1CC(=O)N(c2ccc(OCc3ccccc3Cl)cc2)C1 (stereo not given) | 0 | -3 | -1 | 0 | 0 | -2 | . | .
Cc1cccc(Nc2nc3ccccc3s2)c1C | 5 | 2 | 1.3* | 1 | 3 | 21* | 20* | 1
COc1cccc(C(=O)Nc2ccc(C(F)(F)F)n(C)c2=O)c1 | 6.3* | 5 | -1 | 2 | 2 | 18* | 14* | 1
CC(C)(C)c1ccc(S(=O)(=O)N2CCCC(C(=O)NCc3ccco3)C2)cc1 (stereo not given) | -3 | -4 | -1 | . | -1 | -3 | . | .
COC(=O)C1Cc2c([nH]c3ccccc23)CN1 (stereo not given) | -2 | -6 | 0 | 0 | -1 | 0 | . | .
COc1ccccc1OCc1cc(-c2ccccc2)no1 | 5.7* | 2 | -1 | 2 | 3.6* | 14* | 11* | 1
Cc1nc(N)sc1C(=O)N/N=C/c1ccccc1[N+](=O)[O-] | 2 | 4 | -1 | . | 2 | 14* | 10 | 0
CCCN(CCC)CC(O)Cn1cc(/C=C/C(=O)c2cccs2)c2ccccc21 (stereo not given) | 5 | -1 | -1 | -1 | 0 | 27* | 0 | 0
Cc1ccc(NC(=O)CSCc2ccc(F)cc2)cc1 | 3 | 1 | -1 | -1 | 2 | 14* | 10 | 0
CCN(CC)C(=O)CSc1nnc(-c2ccccc2)o1 | 2 | 4 | -1 | 1 | 2 | 18* | 12* | 0
Clc1ccc2nc(CSCc3ccccc3)cn2c1 | 2 | 0 | 0.9* | 2 | 4.0* | 19* | 14* | 1
CCC(=O)N1CCN(c2ccc(NC(=O)c3ccco3)cc2)CC1 | 1 | 2 | -1 | 0 | 0 | 4 | . | .
CC(C)c1ccc(C2(O)C(=O)Nc3cc(Br)ccc32)c(O)c1 (stereo not given) | 1 | -4 | 0 | 0 | -1 | 0 | . | .
Cc1ccc2nc(C(C)(C)C)c(Cc3ccccc3C(F)(F)F)n2c1 | 1 | -3 | 0 | . | 0 | 2 | . | .
COc1ccc(-n2ncc3c(N4CCC(C(N)=O)CC4)ncnc32)cc1 | 5 | 6 | 0 | 3 | 3 | 14* | 15* | 1

Bioassay records: PubChem BioAssay, The Scripps Research Institute Molecular Screening Center
